Test results published in PubChem BioAssay AID1159580 (chemical genetic matrix, 2015).
The campaign covered roughly 5,500 compounds. About 2,000 (36%) were called active. Another 18% or so got no clear call; they are omitted. No stated cut-off is given here; in the data, active means normalized growth mostly below about 0.91 (no sharp cut-off); inconclusive means no clear call, values can overlap the other calls; inactive means mostly above about 0.92. Some of the results follow.

Assay: chemical genetic growth profiling, strain panel (AID 1159580);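 further: tested at 20 µM; growth read once vehicle control cultures reached saturation at 30 °C; 1 = growth at the plate median or of vehicle wells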
Settings: growth OD
[1] = S. cerevisiae deletion strains, locus YAR019C, strain CDC15, stronger effect = lower value
[2] = S. cerevisiae deletion strains, locus YBL105C, strain PKC1, stronger effect = lower value
[3] = S. cerevisiae deletion strains, locus YBR135W, strain CKS1, stronger effect = lower value
[4] = S. cerevisiae deletion strains, locus YBR136W, strain MEC1, stronger effect = lower value
[5] = S. cerevisiae deletion strains, locus YBR160W, strain CDC28, stronger effect = lower value
[6] = S. cerevisiae deletion strains, locus YDL017W, strain CDC7, stronger effect = lower value
[7] = S. cerevisiae deletion strains, locus YDL028C, strain MPS1, stronger effect = lower value
[8] = S. cerevisiae deletion strains, locus YDL101C, strain DUN1, stronger effect = lower value
[9] = S. cerevisiae deletion strains, locus YDL108W, strain KIN28, stronger effect = lower value
[10] = S. cerevisiae deletion strains, locus YDL132W, strain cdc53, stronger effect = lower value
[11] = S. cerevisiae deletion strains, locus YDL214C, strain PRR2, stronger effect = lower value
[12] = S. cerevisiae deletion strains, locus YDR052C, strain DBF4, stronger effect = lower value
[13] = S. cerevisiae deletion strains, locus YDR054C, strain cdc34, stronger effect = lower value
[14] = S. cerevisiae deletion strains, locus YDR226W, strain ADK1, stronger effect = lower value
[15] = S. cerevisiae deletion strains, locus YDR477W, strain SNF1, stronger effect = lower value
[16] = S. cerevisiae deletion strains, locus YER123W, strain YCK3, stronger effect = lower value
[17] = S. cerevisiae deletion strains, locus YER133W, strain GLC7, stronger effect = lower value
[18] = S. cerevisiae deletion strains, locus YFL009W, strain cdc4, stronger effect = lower value
[19] = S. cerevisiae deletion strains, locus YFL029C, strain CAK1, stronger effect = lower value
[20] = S. cerevisiae deletion strains, locus YFR003C, strain YPI1, stronger effect = lower value
[21] = S. cerevisiae deletion strains, locus YFR019W, strain FAB1, stronger effect = lower value
[22] = S. cerevisiae deletion strains, locus YFR028C, strain CDC14, stronger effect = lower value
[23] = S. cerevisiae deletion strains, locus YGR040W, strain KSS1, stronger effect = lower value
[24] = S. cerevisiae deletion strains, locus YGR052W, strain FMP48, stronger effect = lower value
[25] = S. cerevisiae deletion strains, locus YGR092W, strain DBF2, stronger effect = lower value
[26] = S. cerevisiae deletion strains, locus YHR030C, strain SLT2, stronger effect = lower value
[27] = S. cerevisiae deletion strains, locus YHR079C, strain IRE1, stronger effect = lower value
[28] = S. cerevisiae deletion strains, locus YHR082C, strain KSP1, stronger effect = lower value
[29] = S. cerevisiae deletion strains, locus YHR205W, strain SCH9, stronger effect = lower value
[30] = S. cerevisiae deletion strains, locus YIL147C, strain SLN1, stronger effect = lower value
[31] = S. cerevisiae deletion strains, locus YJL095W, strain BCK1, stronger effect = lower value
[32] = S. cerevisiae deletion strains, locus YJL128C, strain PBS2, stronger effect = lower value
[33] = S. cerevisiae deletion strains, locus YJL157C, strain FAR1, stronger effect = lower value
[34] = S. cerevisiae deletion strains, locus YJR016C, strain ILV3, stronger effect = lower value
[35] = S. cerevisiae deletion strains, locus YJR066W, strain TOR1 (second series), stronger effect = lower value
[36] = S. cerevisiae deletion strains, locus YJR066W, strain TOR1, stronger effect = lower value
[37] = S. cerevisiae deletion strains, locus YKL048C, strain ELM1, stronger effect = lower value
[38] = S. cerevisiae deletion strains, locus YKL067W, strain YNK1, stronger effect = lower value
[39] = S. cerevisiae deletion strains, locus YKL101W, strain HSL1, stronger effect = lower value
[40] = S. cerevisiae deletion strains, locus YKL193C, strain SDS22, stronger effect = lower value
[41] = S. cerevisiae deletion strains, locus YKL203C, strain TOR2, stronger effect = lower value
[42] = S. cerevisiae deletion strains, locus YLR113W, strain HOG1, stronger effect = lower value
[43] = S. cerevisiae deletion strains, locus YLR133W, strain CKI1, stronger effect = lower value
[44] = S. cerevisiae deletion strains, locus YLR403W, strain SFP1, stronger effect = lower value
[45] = S. cerevisiae deletion strains, locus YML070W, strain DAK1, stronger effect = lower value
[46] = S. cerevisiae deletion strains, locus YMR001C, strain CDC5, stronger effect = lower value
[47] = S. cerevisiae deletion strains, locus YMR205C, strain PFK2 (second series), stronger effect = lower value
[48] = S. cerevisiae deletion strains, locus YMR277W, strain FCP1, stronger effect = lower value
[49] = S. cerevisiae deletion strains, locus YNL006W, strain LST8, stronger effect = lower value
[50] = S. cerevisiae deletion strains, locus YNL020C, strain ARK1, stronger effect = lower value
[51] = S. cerevisiae deletion strains, locus YNL161W, strain CBK1, stronger effect = lower value
[52] = S. cerevisiae deletion strains, locus YNL183C, strain NPR1, stronger effect = lower value
[53] = S. cerevisiae deletion strains, locus YNL207W, strain RIO2, stronger effect = lower value
[54] = S. cerevisiae deletion strains, locus YNL222W, strain SSU72, stronger effect = lower value
[55] = S. cerevisiae deletion strains, locus YNL307C, strain MCK1 (second series), stronger effect = lower value
[56] = S. cerevisiae deletion strains, locus YOL078W, strain AVO1, stronger effect = lower value
[57] = S. cerevisiae deletion strains, locus YOL136C, strain PFK27, stronger effect = lower value
[58] = S. cerevisiae deletion strains, locus YOR061W, strain CKA2, stronger effect = lower value
[59] = S. cerevisiae deletion strains, locus YOR119C, strain RIO1, stronger effect = lower value
[60] = S. cerevisiae deletion strains, locus YOR231W, strain MKK1, stronger effect = lower value
[61] = S. cerevisiae deletion strains, locus YOR329C, strain SCD5, stronger effect = lower value
[62] = S. cerevisiae deletion strains, locus YPL031C, strain PHO85, stronger effect = lower value
[63] = S. cerevisiae deletion strains, locus YPL153C, strain RAD53, stronger effect = lower value
[64] = S. cerevisiae deletion strains, locus YPL204W, strain HRR25, stronger effect = lower value
[65] = S. cerevisiae deletion strains, locus YPL209C, strain IPL1, stronger effect = lower value
[66] = S. cerevisiae deletion strains, locus YPL256C, strain CLN2, stronger effect = lower value
[67] = S. cerevisiae deletion strains, locus YPR025C, strain CCL1, stronger effect = lower value
[68] = S. cerevisiae deletion strains, locus YPR106W, strain ISR1, stronger effect = lower value
[69] = S. cerevisiae deletion strains, locus YPR111W, strain DBF20, stronger effect = lower value
[70] = S. cerevisiae deletion strains, strain NNK1, stronger effect = lower value
[71] = S. cerevisiae deletion strains, strain TSCII, stronger effect = lower value
[72] = S. cerevisiae deletion strains, locus YAL013W, strain DEP1, stronger effect = lower value
[73] = S. cerevisiae deletion strains, locus YBR229C, strain ROT2, stronger effect = lower value
[74] = S. cerevisiae deletion strains, locus YDL134C, strain PPH21, stronger effect = lower value
[75] = S. cerevisiae deletion strains, locus YDR150W, strain NUM1, stronger effect = lower value
[76] = S. cerevisiae deletion strains, locus YEL061C, strain CIN8, stronger effect = lower value
[77] = S. cerevisiae deletion strains, locus YGR078C, strain PAC10, stronger effect = lower value
[78] = S. cerevisiae deletion strains, locus YHR087W, strain rtc3, stronger effect = lower value
[79] = S. cerevisiae deletion strains, locus YJL187C, strain SWE1, stronger effect = lower value
[80] = S. cerevisiae deletion strains, locus YJR043C, strain POL32, stronger effect = lower value
[81] = S. cerevisiae deletion strains, locus YJR075W, strain HOC1, stronger effect = lower value
[82] = S. cerevisiae deletion strains, locus YKL190W, strain CNB1, stronger effect = lower value
[83] = S. cerevisiae deletion strains, locus YLR039C, strain RIC1, stronger effect = lower value
[84] = S. cerevisiae deletion strains, locus YLR058C, strain SHM2 (second series), stronger effect = lower value
[85] = S. cerevisiae deletion strains, locus YLR085C, strain ARP6, stronger effect = lower value
[86] = S. cerevisiae deletion strains, locus YLR262C, strain YPT6, stronger effect = lower value
[87] = S. cerevisiae deletion strains, locus YML094W, strain GIM5, stronger effect = lower value
[88] = S. cerevisiae deletion strains, locus YMR219W, strain ESC1, stronger effect = lower value
[89] = S. cerevisiae deletion strains, locus YMR263W, strain SAP30, stronger effect = lower value
[90] = S. cerevisiae deletion strains, locus YMR307W, strain GAS1, stronger effect = lower value
[91] = S. cerevisiae deletion strains, locus YNL153C, strain GIM3, stronger effect = lower value
[92] = S. cerevisiae deletion strains, locus YNL298W, strain CLA4 (second series), stronger effect = lower value
[93] = S. cerevisiae deletion strains, locus YNL322C, strain KRE1, stronger effect = lower value
[94] = S. cerevisiae deletion strains, locus YNR030W, strain Alg12, stronger effect = lower value
[95] = S. cerevisiae deletion strains, locus YOL006C, strain TOP1, stronger effect = lower value
[96] = S. cerevisiae deletion strains, locus YPL055C, strain LGE1, stronger effect = lower value
[97] = S. cerevisiae deletion strains, locus YPL241C, strain CIN2, stronger effect = lower value
[98] = S. cerevisiae deletion strains, locus YPR135W, strain CTF4, stronger effect = lower value

Measured: normalized growth

Nc1ccccc1C(=O)N/N=C\c1cc(Br)ccc1O
inactive: [1] 0.985 | [2] 0.984 | [3] 0.981 | [4] 0.982 | [5] 0.989 | [6] 0.98 | [7] 0.976 | [8] 0.984 | [9] 0.982 | [10] 0.97 | [11] 0.972 | [12] 0.99 | [13] 0.97 | [14] 0.96 | [15] 0.961 | [16] 0.877 | [17] 0.979 | [18] 0.965 | [19] 0.971 | [20] 0.974 | [21] 0.985 | [22] 0.985 | [23] 0.982 | [24] 0.925 | [26] 0.855 | [27] 0.828 | [28] 1.02 | [29] 0.866 | [30] 0.981 | [31] 0.798 | [32] 0.933 | [33] 0.947 | [34] 0.976 | [35] 0.903 | [36] 0.976 | [37] 0.928 | [38] 0.948 | [39] 0.901 | [40] 0.976 | [41] 1.02 | [43] 0.927 | [44] 0.88 | [45] 0.901 | [46] 0.986 | [47] 0.939 | [48] 0.976 | [49] 0.995 | [50] 0.929 | [51] 0.979 | [52] 0.958 | [53] 0.979 | [54] 0.981 | [55] 0.871 | [56] 0.984 | [57] 0.898 | [58] 0.922 | [59] 1.08 | [60] 0.871 | [61] 0.98 | [62] 0.95 | [63] 0.927 | [64] 0.947 | [65] 0.985 | [67] 0.979 | [68] 0.968 | [69] 0.969 | [70] 0.988 | [71] 0.99
active: [25] 0.452 | [42] 0.784 | [66] 0.779

Nc1ccccc1C(=O)N/N=C\c1cccc2ccccc12
active: [74] 0.813 | [76] 0.85 | [26] 0.461 | [83] 0.734 | [85] 0.615 | [86] 0.803 | [87] 0.831 | [90] 0.526 | [92] 0.807 | [94] 0.875 | [95] 0.535 | [97] 0.819
inactive: [72] 0.994 | [73] 0.977 | [8] 1.01 | [75] 0.971 | [77] 0.993 | [78] 0.992 | [79] 0.994 | [80] 1.01 | [81] 0.979 | [82] 0.944 | [84] 0.991 | [88] 0.989 | [89] 0.992 | [91] 1.01 | [93] 0.992 | [96] 0.973 | [98] 0.66

O=C(N/N=C\c1c(O)ccc2ccccc12)N/N=C\c1c(O)ccc2ccccc12
inactive: [72] 0.996 | [73] 0.975 | [8] 1.02 | [74] 0.94 | [75] 0.908 | [76] 0.962 | [77] 1.01 | [26] 0.875 | [78] 0.989 | [79] 0.994 | [80] 0.988 | [81] 1.07 | [82] 1.01 | [83] 1.03 | [84] 0.992 | [85] 0.899 | [86] 0.953 | [87] 0.924 | [88] 1.02 | [89] 0.928 | [90] 1.09 | [91] 0.951 | [92] 0.879 | [93] 1.02 | [94] 0.928 | [95] 0.888 | [96] 1.01 | [97] 0.939 | [98] 0.968 | S. cerevisiae strains, strain wild type, stronger effect = lower value 0.994

O=C(N/N=C\c1cc(Br)ccc1O)c1ccccc1Oc1ccccc1
active: [42] 0.694 | [66] 0.764
inactive: [1] 0.963 | [2] 0.976 | [3] 0.981 | [4] 0.963 | [5] 0.973 | [6] 0.969 | [7] 0.96 | [8] 0.97 | [9] 0.971 | [10] 0.966 | [11] 0.932 | [12] 0.97 | [13] 0.968 | [14] 0.972 | [15] 0.943 | [16] 0.879 | [17] 0.955 | [18] 0.964 | [19] 0.953 | [20] 0.969 | [21] 0.953 | [22] 0.965 | [23] 0.942 | [24] 0.954 | [25] 0.914 | [26] 0.854 | [27] 0.885 | [28] 0.924 | [29] 0.838 | [30] 0.949 | [31] 0.846 | [32] 0.928 | [33] 0.955 | [34] 0.979 | [35] 0.901 | [36] 0.953 | [37] 0.915 | [38] 0.923 | [39] 0.89 | [40] 0.972 | [41] 1 | [43] 0.916 | [44] 0.927 | [45] 0.888 | [46] 0.972 | [47] 0.919 | [48] 0.98 | [49] 0.977 | [50] 0.935 | [51] 0.982 | [52] 0.883 | [53] 0.976 | [54] 0.969 | [55] 0.912 | [56] 0.98 | [57] 0.909 | [58] 0.939 | [59] 0.97 | [60] 0.892 | [61] 0.968 | [62] 0.94 | [63] 0.934 | [64] 0.94 | [65] 0.974 | [67] 0.969 | [68] 0.976 | [69] 0.947 | [70] 0.959 | [71] 0.972
